TDP1 cell noCPT: qHTS for Inhibitors of human tyrosyl-DNA phosphodiesterase 1 (TDP1): qHTS in cells in absence of CPT. DT40 Tdp1-/- hTDP1 cells, no CPT, ATP luminescence, 48 h. Potency, µM (series often up to 46.2 µM), most hits filed as inhibitors. actives 15% (n = 420,000). AID 686978, 2013; further: nearly all actives have a fitted effect of over 55% in size
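Luminescent ATP content (CellTiter-Glo) served as the growth readout. Knockout chicken DT40 cells expressing human TDP1 were exposed to compounds without camptothecin for a minimum 48 hr at 37 °C.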
DT40 TDP1 CPT: DT40-hTDP1 cell growth loss with CPT | AID 686979 | actives 12% (n = 420,000) | Potency, µM (series often up to 46.2 µM), most hits filed as inhibitors | chicken DT40 Tdp1-/-;hTDP1 cells + 20 nM CPT, ATP luminescence, 48 h; further: nearly all actives have a fitted effect of over 55% in size
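Chicken DT40 Tdp1-/- cells complemented with human TDP1, 400 cells/well, exposed to compounds plus 20 nM camptothecin for at least 48 h at 37 C; viability read as ATP content by CellTiter-Glo luminescence.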
HT1080 IDH1KD tx: kills HT-1080 cells with IDH1 knockdown; HT-1080 IDH1 knockdown viability, ATP luminescence, 48 h; Potency, µM (series often up to 46.1 µM), actives largely listed as cytotoxic; AID 686971; actives 2% (n = 360,000)
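IDH1KD HT-1080 cells, 750/well, RPMI + 5% FBS; compound pinned after 2 h settling; 48 h, 37 °C; CellTiter-Glo luminescence; % activity normalised to DMSO and no-cell wells; curves fitted, classed by r2 and efficacy.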
HT1080NT lethal: kills 2HG-producing HT-1080-NT fibrosarcoma cells; HT-1080-NT fibrosarcoma viability, CellTiter-Glo ATP luminescence, 48 h; Potency, µM (top dose mostly 46.1 µM), hits mostly cytotoxic; actives 1.6% (n = 360,000); AID 686970;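 further: NT is the 2HG producing partner of a matched IDH1 knockdown line; nearly all actives have a fitted effect of over 55% in size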
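Luminescent CellTiter-Glo readout after 48 hours of compound exposure at 37 degrees C defined viability of HT-1080-NT cells. Activity was normalized to DMSO wells and cell-free media wells; concentration-response curves were fitted and assigned curve classes.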
TGFb inhibitor: inhibitors of TGF-b signaling. HepG2 CAGA-GFP TGF-b/SMAD3 reporter, GFP fluorescence, 18 h; TGF-beta stimulated, 500 pg/mL final. Potency, µM (titrated, usually from 46.1 µM), usual class: inhibitors. actives 1.2% (n = 410,000); further: nearly all actives have a fitted effect of over 65% in size
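Inhibition was scored as loss of TGF-beta-induced (500 pg/mL final, 18 hours, 37 degrees C) GFP in HEPG2 cells carrying a CAGA-GFP reporter, in DMEM with 1% FBS. Well GFP was summed per cell; Activity was normalised to unstimulated and stimulated DMSO wells, then concentration-response fitting.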
HepG2 tox: HepG2 cytotoxicity, counter-screen for TGF-b inhibitors; HepG2 CAGA-GFP viability, ATP luminescence, 18 h; Potency, µM (doses to about 46.1 µM), usual class: cytotoxic; actives 0.76% (n = 410,000); AID 588856
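HepG2 CAGA-GFP cells (1000/well, DMEM with 1% FBS) received compound, then TGF-beta at 500 pg/mL final, and were incubated 18 hours at 37 degrees C. Viability was read by CellTiter-Glo luminescence. Media-only wells were set as complete cell-killing and DMSO as no toxicity.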
Each line names hits and unclear results; the compound was inactive in the other large screens. The list is not random: actives were taken first. Their share in the collection is about 17%. The call rests on the fitted dose curve; in most records, active means well fitted curve in the direction sought with a large enough effect; inconclusive means small, poorly fitted or top-dose-only effect, or another doubt; inactive means no such curve, though single readings can be large; an effect the other way counts as inactive or inconclusive.

c1ccc(Oc2cccc(OCCCCSc3ncccn3)c2)cc1	none
O=C(Cc1csc(-c2ccccc2)n1)NCc1ccc(F)cc1	none
Oc1cc2c(cc1O)[C@H](c1ccccc1)CNCC2	TDP1 cell noCPT 27µM, DT40 TDP1 CPT 27µM (no result: HT1080 IDH1KD tx, HT1080NT lethal, TGFb inhibitor, HepG2 tox)
CC(=O)Nc1cc(-c2cccc(C(=O)NCCN(C)C)c2)cn2c(-c3ccccc3)cnc12	TDP1 cell noCPT inconclusive, DT40 TDP1 CPT inconclusive, HT1080 IDH1KD tx 16.4µM, HT1080NT lethal inconclusive
COc1ccc(/C=C/C(=O)N(C)CC(=O)Nc2cccc(F)c2)cc1S(=O)(=O)N1CCCCC1	TDP1 cell noCPT 16.4µM, DT40 TDP1 CPT 18.4µM, HT1080 IDH1KD tx inconclusive
COc1cc2oc(=O)cc(CN3CCN(c4ccc(Cl)c(Cl)c4)CC3)c2cc1Cl	none
CC1Cc2ccccc2N1C(=O)CN1CCC(n2nnc3cc(C(F)(F)F)ccc32)CC1 (stereo not drawn)	TDP1 cell noCPT 23µM, DT40 TDP1 CPT inconclusive
O=C1c2cccc3cccc(c23)C(=O)N1CCO	none
O=c1[nH]c(/C=C/c2ccccc2[N+](=O)[O-])nc2ccccc12	none
C/C(=N\NC(=S)Nc1cccc(C)c1)c1ccccc1	TDP1 cell noCPT 1.12µM, DT40 TDP1 CPT 2.82µM
Cc1cccc(S(=O)(=O)N2CCn3cccc3C2C)c1 (stereo not drawn)	none
O=[N+]([O-])c1nn(-c2ccc3c(c2)OCCO3)n(O)c1=NC1CCCC1	TDP1 cell noCPT inconclusive, DT40 TDP1 CPT 18µM
O=c1[nH]nc(Cc2ccc([N+](=O)[O-])cc2)c2ccccc12	TDP1 cell noCPT inconclusive, DT40 TDP1 CPT inconclusive, HT1080 IDH1KD tx inconclusive, TGFb inhibitor inconclusive
NCCCC(O)(P(=O)(O)O)P(=O)(O)O	none (no result: HT1080 IDH1KD tx, HT1080NT lethal, TGFb inhibitor, HepG2 tox)
O=C1c2cccc3cc([N+](=O)[O-])cc(c23)C(=O)N1/N=C/c1ccc(O)cc1O	TDP1 cell noCPT 16.4µM, DT40 TDP1 CPT inconclusive, HT1080NT lethal inconclusive
CC(C)c1ccc(NC(=O)CSC2=Nc3ccccc3C3=NC(CC(=O)NCc4ccc(F)cc4)C(=O)N23)cc1 (stereo not drawn)	none (no result: HT1080 IDH1KD tx, HT1080NT lethal)
O=C(c1cc(C(F)(F)F)cc(C(F)(F)F)c1)N1CCC2(CC1)CCN(c1ccccn1)CC2	TDP1 cell noCPT 21µM, DT40 TDP1 CPT 21µM (no result: HT1080 IDH1KD tx, HT1080NT lethal, TGFb inhibitor, HepG2 tox)
COC(=O)c1ccc(CNC(=O)c2cc(COc3cncc(Cl)c3)on2)cc1	TDP1 cell noCPT inconclusive, DT40 TDP1 CPT inconclusive, HT1080 IDH1KD tx inconclusive
Cc1ccccc1CN(C)Cc1cc(=O)oc2c(C)c(C)ccc12	TDP1 cell noCPT inconclusive, DT40 TDP1 CPT inconclusive, HT1080 IDH1KD tx inconclusive
CCOc1cc(/C=N/NC(=O)CN2CCCCC2)ccc1OCc1cccc(Cl)c1	TDP1 cell noCPT inconclusive, DT40 TDP1 CPT inconclusive, TGFb inhibitor inconclusive
O=C(NCC(c1cccnc1)N1CCN(c2ccccc2F)CC1)C1CCCCC1 (stereo not drawn)	TDP1 cell noCPT 10µM, DT40 TDP1 CPT inconclusive, TGFb inhibitor inconclusive
CCc1ccc(NC(=O)CSc2nc3c(sc4ccccc43)c(=O)n2CCCOC(C)C)cc1	TDP1 cell noCPT 21µM (no result: HT1080 IDH1KD tx, HT1080NT lethal)
COc1cccc(-c2cn3c(n2)sc2cc(C(=O)NCc4ccccc4F)ccc23)c1	TDP1 cell noCPT 16µM, DT40 TDP1 CPT inconclusive, TGFb inhibitor inconclusive (no result: HT1080 IDH1KD tx, HT1080NT lethal)
Cn1cc(CNC(=O)C2CCC(=O)N(Cc3ccc(Cl)cc3)C2)cn1 (stereo not drawn)	none
CCOc1ccc(C2C(=O)N(C3CCCCCC3)CC(=O)N2CCc2ccccc2)cc1OC (stereo not drawn)	TDP1 cell noCPT inconclusive, DT40 TDP1 CPT inconclusive (no result: HT1080 IDH1KD tx, HT1080NT lethal)
Cc1cc(C)c2cc(CN(Cc3cccnc3)C(=O)c3ccc(F)cc3)c(Cl)nc2c1	TDP1 cell noCPT 15µM, DT40 TDP1 CPT 18µM, HT1080 IDH1KD tx inconclusive, HT1080NT lethal inconclusive
CCOc1ccc(C(=O)Nc2nnc(S(=O)(=O)Nc3ccccc3)s2)cc1	TDP1 cell noCPT inconclusive (no result: HT1080 IDH1KD tx, HT1080NT lethal)
O=C(CCCOc1ccc(Cl)cc1)NCCc1ccccc1	none
COc1ccc(C2=Nn3c(nnc3-c3ccncc3)SC2)cc1	TDP1 cell noCPT inconclusive, DT40 TDP1 CPT inconclusive
COc1ccc(O)c(/C=N/NC(=O)c2ccc(N3CCCC3=O)cc2)c1	TDP1 cell noCPT 23µM, DT40 TDP1 CPT 13µM, HT1080 IDH1KD tx 23µM, HT1080NT lethal inconclusive
COc1ccc(-c2csc(C(C)(NC(C)=O)c3ccccc3)n2)cc1 (stereo not drawn)	TDP1 cell noCPT 16µM, DT40 TDP1 CPT inconclusive
c1ccc(Oc2nc(-c3ccccn3)nc3ccccc23)cc1	TDP1 cell noCPT 2.1µM, DT40 TDP1 CPT 2.6µM, HT1080 IDH1KD tx inconclusive
CCOC(=O)Nc1cc(C(=O)OC)cc(C(=O)OC)c1	none
CCN(CC)S(=O)(=O)c1ccc(C(=O)Nc2nnc(COC)o2)cc1	none
O=[N+]([O-])c1ccc2c(c1)nc(CO)n2Cc1ccccc1	DT40 TDP1 CPT inconclusive
CCN(C(=O)COC(=O)c1ccc(SC)cc1OC)C1CCS(=O)(=O)C1 (stereo not drawn)	none

Screening data (PubChem BioAssay)
